This note sets out measurements from PubChem BioAssay AID2685 (National Center for Advancing Translational Sciences (NCATS), 2010).

Among all 320,000 compounds or so, about 2,100 (0.66%) were called active. Inconclusive results (about 53%) are left out. This is one part of a sample in which actives are shown more often than they occur. Calls follow the shape of the dose curve; as a rule, active = well fitted inhibition curve with a large enough effect in the signal ratio, with a control signal flat (not every such curve was filed as active); inconclusive = small, poorly fitted or top-dose-only effect, or effect the other way, or a change in a side signal; inactive = flat fitted curve, though single readings scatter; the % refers to the signal ratio.
Potency is read from the fitted curve at half-maximal effect.

The nature of this experiment: qHTS Assay for Lipid Storage Modulators in Drosophila S3 Cells.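 As to cell number change: cells counted by Cell Tracker Red CMTPX staining in the red channel.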 As to lipid storage change, negative = inhibition: % is scaled to controls: 0 for no effect and ±100 for the full control effect. As to conditions: BODIPY lipid droplet fluorescence, 18-24 h, cells fed with added oleic acid; cell number change: measured here: cell count max response; series mostly up to 46.1 µM; lipid storage change, negative = inhibition: at the top concentration. The procedure, abridged:
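Laser-scanning cytometry quantifies lipid droplet accumulation (500–530 nm total intensity; droplet/cell object ratio) in oleic acid-fed (400 uM added) Drosophila S3 cells treated with a concentration series. 20 uM Triacsin C defined 100% inhibition.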
`Cc1csc(NC(=O)CSc2[nH]c(=O)ncc2C)n1`: the molecule was classed as inactive. Turning to `CCCCCC/C=N/Nc1nnc(Cc2ccc(OC)c(OC)c2)c(=O)[nH]1`, the “lipid storage change, negative = inhibition” value was -24% (inactive). In the case of `COc1cc(CN2CCSCC2)cc(OC)c1OC`, the “lipid storage change, negative = inhibition” value was 6.26% (inactive) and the cell number change is -0.391%. Regarding `CCC(CC)C(=O)NCCc1cc2ccc(C)c(C)c2[nH]c1=O`, the result was inactive. In the case of `O=C(CS(=O)(=O)c1ccccc1)N1CCCCCC1`, the Potency was 14.6 µM (active). As for `COC(=O)c1ccc(COc2ccccc2/C=N/NS(=O)(=O)c2ccccc2)cc1`, the “lipid storage change, negative = inhibition” value is -8.74% (inactive) and the cell number change was -14.9%.

Take `O=c1cc(N2CCCCCC2)[nH]c(=O)n1-c1ccc(Cl)cc1`: the outcome was inactive and the cell number change stood at -2.94%. For the molecule `COC(=O)c1ccc(CSc2nc3ccccc3c(=O)n2N)cc1`, the molecule was called inactive and the cell number change was -1.8%. The like results for `Cc1ccc(NC(=S)N2CCC(N(C)CC3CCCO3)CC2)cc1` (stereo unspecified) were, in that order, “inactive” and 14.9%. `CCS(=O)(=O)Nc1cccc(-c2ccc3nnc(C)n3n2)c1`: the “lipid storage change, negative = inhibition” value is 0.724% (inactive) and the cell number change was -5.54%. For `FC(F)(F)c1ccnc(N2CCN(Cc3cnc(-c4ccccc4)[nH]3)CC2)c1`, the “lipid storage change, negative = inhibition” value was 8.54% (inactive) and the cell number change was 15%. In the case of `Cc1[nH]c(C)c(S(=O)(=O)N(Cc2ccccc2)C(C)(C)C)c1C(=O)N1CCCC1`, the “lipid storage change, negative = inhibition” value was -19% (inactive) and the cell number change was found to be -27.6%. In the case of `CCOC(=O)c1sc2nc(C)nc(SCC(=O)N(CC)C3CCS(=O)(=O)C3)c2c1C` (stereo unspecified), the molecule was called inactive and the cell number change is -1.32%. The like results for `CC(C)CCNC(=O)C(C)N(Cc1ccc(F)cc1)C(=O)c1ccc(CN2CCOCC2)o1` (stereo unspecified) were, in that order, “inactive” and -9.3%. On to `Cc1ccc(N(C(=O)CCCC(=O)Nc2ccccn2)C(C(=O)NC2CCCC2)c2ccc(O)cc2)cc1C` (stereo unspecified), for which the outcome was inactive and the cell number change was -6.35%. Consider `Cc1cccc(NC(=O)CSc2nc3[nH]ncc3c(=O)[nH]2)c1C`, for which the result was inactive and the cell number change was found to be 6.95%.

On to `CCN(CC)C(=O)C1CCCN(C(=O)c2oc3ccc(C)cc3c2C)C1` (stereo unspecified), for which the “lipid storage change, negative = inhibition” value was 2.31% (inactive) and the cell number change was 15.6%. The like results for `COc1cc(OC)cc(C(=O)NCc2ccc3[nH]c(C)cc3c2)c1` were, in that order, -15.4% (inactive) and -3.37%. For the molecule `CSc1ccc(-c2nc(CSCC(=O)NCCCN3CCCC3=O)c(C)o2)cc1`, the Potency was 1.84 µM (active). On to `NC(=O)Cn1nc([N+](=O)[O-])nc1Oc1ccccc1C(=O)N1CCOCC1`, for which the Potency was 14.6 µM (active) and the cell number change amounted to -24.1%. In the case of `CC(=O)c1ccc(OCC(=O)Nc2ccccc2N2CCCC2)cc1`, the “lipid storage change, negative = inhibition” value was -11.1% (inactive) and the cell number change was -18%. Consider `Cc1cccc(-n2c(=S)[nH]c3nc4c(cc3c2=O)COC(C)(C)C4)c1`, for which the “lipid storage change, negative = inhibition” value is -10.4% (inactive) and the cell number change is 18.9%. As for `Cc1cccc(N(Cc2cc(=O)[nH]c3ccccc23)C(=O)CCl)c1`, the Potency is 20.6 µM (active) and the cell number change was -1.53%. On to `C/C(=N\NC(=O)c1ccccc1OCc1ccc(F)cc1)c1ccccn1`, for which the “lipid storage change, negative = inhibition” value was -3.9% (inactive) and the cell number change is -7.7%. `O=C1CC(N2CCN(c3ccccc3)CC2)C(=O)N1CCc1ccccc1` (stereo unspecified): the “lipid storage change, negative = inhibition” value was 11.9% (inactive) and the cell number change was 0.673%. In the case of `O=C(CSc1nnnn1-c1ccccc1)N1N=CCC1c1ccccc1` (stereo unspecified), the “lipid storage change, negative = inhibition” value was 5.81% (inactive) and the cell number change was -5.17%. The like results for `C=CCOc1c(CNC2CCCC2)cc(Cl)cc1OC` were, in that order, 5.16% (inactive) and 36.7%.

With `C/C(=N\NC(=O)Cc1cccn1C)c1ccc([N+](=O)[O-])cc1`, the molecule was called inactive and the cell number change is 2.69%.

For `O=C1OCC(CO)(CO)N=C1NNc1ccccc1Cl`, the molecule was classed as inactive. In the case of `O=C(CN1CCN(CC(=O)Nc2ccccc2C(F)(F)F)CC1)Nc1ccccc1F`, the “lipid storage change, negative = inhibition” value is 0.494% (inactive). In the case of `O=C(Nc1nnc(C2=COCCO2)o1)c1ccc(S(=O)(=O)N2CCOCC2)cc1`, the molecule was called inactive and the cell number change was 17.2%.

Regarding `Cn1c(/C=C/c2ccc(Br)cc2)c([N+](=O)[O-])c(=O)n(C)c1=O`, the Potency is 2.91 µM (active) and the cell number change was found to be -1.8%. Take `COc1ccc(COC(=O)c2sc3nc4n(c(=O)c3c2C)CCC4)cc1`: the outcome was inactive. Take `O=C(CS(=O)c1ccccc1[N+](=O)[O-])Oc1ccc(Br)cc1` (stereo unspecified): the “lipid storage change, negative = inhibition” value is 3.04% (inactive) and the cell number change was 2.35%. The matching figures for `Cc1cc(=O)n2nc(N3CCCC(C(=O)NCc4ccccc4)C3)sc2n1` (stereo unspecified): 14.6% (inactive) and -4.61%.

On to `O=C(CN1CCOC1=O)N1CCCC(N2CCN(c3cccc(C(F)(F)F)c3)CC2)C1` (stereo unspecified), for which the result was inactive and the cell number change was -10.2%. Regarding `O=C(O)c1c(Cl)nc2ccccn12`, the Potency is 4.61 µM (active) and the cell number change was -7.31%. As for `COc1cc(/C=C2/SC(=S)N(CCC(=O)Nc3ccccc3)C2=O)cc(OC)c1OC`, the Potency was 1.84 µM (active). For `C=CCN(C(=O)c1ccccc1)C1CCS(=O)(=O)C1` (stereo unspecified), the “lipid storage change, negative = inhibition” value was 8.73% (inactive) and the cell number change amounted to 22.7%. Take `O=C(CSc1nc2ccccc2[nH]1)N1c2ccccc2Sc2ccccc21`: the Potency was 16.4 µM (active) and the cell number change was -14%. Consider `CCc1ccc(-c2ccc(SCc3ccccn3)nn2)cc1`, for which the “lipid storage change, negative = inhibition” value was 1.79% (inactive) and the cell number change was -1.78%. For `O=C(Nc1sc2c(c1C(=O)O)CCCCC2)c1ccccc1F`, the “lipid storage change, negative = inhibition” value is -22.6% (inactive) and the cell number change was -1.56%. Take `CCc1ccccc1N1CCN(S(=O)(=O)c2cc(OC)ccc2OC)CC1`: the result was inactive. As for `COc1ccccc1NC(=O)c1ccc2nsnc2c1`, the Potency is 3.66 µM (active) and the cell number change was 21.1%. For the molecule `COc1ccccc1NS(=O)(=O)c1cccc(C(=O)NNC(=O)C(NC(N)=O)C(C)C)c1` (stereo unspecified), the “lipid storage change, negative = inhibition” value was -8.45% (inactive) and the cell number change stood at -2.91%. Consider `N#Cc1cn(Cc2ccccc2)c(=O)[nH]c1=O`, for which the “lipid storage change, negative = inhibition” value was -14.4% (inactive) and the cell number change was 17.6%. As to `O=C(NCC1CCCO1)C1CCN(C2CCN(C(=O)Cc3ccsc3)CC2)CC1` (stereo unspecified), the “lipid storage change, negative = inhibition” value was -25.2% (inactive) and the cell number change was -8.37%. As for `CN1CCN(C(=O)c2ccc(COc3cc(Cl)ccc3Cl)o2)CC1`, the molecule was classed as inactive and the cell number change was 0.87%.
